USP17 inh – inhibitors of human USP17 deubiquitinase; inhibition, % at 50 µM; purified USP17, Ub-rhodamine cleavage fluorescence, 3 h; A8MUK1; 6.5% of 47,000 active
USP28 inh – blocks human USP28 ubiquitin-rhodamine cleavage; 3% of 47,000 active; inhibition, % at 25 µM; purified USP28, Ub-rhodamine cleavage fluorescence, 30 min; Q96RU2; AID 1645857
USP10 inh – inhibitors of human USP10 deubiquitinase; Q14694; purified USP10, Ub-rhodamine fluorescence, 60 min; inhibition, % at 20 µM; 1.1% of 47,000 active; AID 1645856
USP8 inh – human USP8 deubiquitinase inhibition; P40818; purified USP8, Ub-rhodamine cleavage fluorescence, 30 min; inhibition, % at 20 µM; 4.2% of 47,000 active; AID 1645853
USP30 inh – human USP30 deubiquitinase inhibition | inhibition, % at 25 µM | purified USP30, Ub-rhodamine cleavage fluorescence | AID 1645860 | Q70CQ3 | 5.3% of 47,000 active
Target sequence (Q70CQ3 whole entry, looked up): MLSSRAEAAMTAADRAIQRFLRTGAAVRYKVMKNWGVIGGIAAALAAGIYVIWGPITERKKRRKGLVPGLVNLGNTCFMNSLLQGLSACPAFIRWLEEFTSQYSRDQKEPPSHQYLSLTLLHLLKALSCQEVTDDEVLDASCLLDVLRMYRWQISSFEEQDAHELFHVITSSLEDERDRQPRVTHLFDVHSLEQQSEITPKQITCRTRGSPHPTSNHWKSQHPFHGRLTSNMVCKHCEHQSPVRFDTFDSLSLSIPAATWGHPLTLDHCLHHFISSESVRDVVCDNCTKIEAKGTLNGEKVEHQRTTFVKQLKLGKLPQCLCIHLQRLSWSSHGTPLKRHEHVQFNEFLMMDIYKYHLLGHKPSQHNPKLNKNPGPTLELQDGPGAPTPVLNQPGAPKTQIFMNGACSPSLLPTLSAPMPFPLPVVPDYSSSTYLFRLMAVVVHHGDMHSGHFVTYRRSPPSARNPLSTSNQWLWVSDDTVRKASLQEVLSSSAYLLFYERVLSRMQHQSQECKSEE
A number is an active result. This is a sample that favours compounds with a hit; in the whole collection about 13% have one here. Rule as the data show it: active = inhibition above about 30%; inactive = the rest.

What do the screens show for `CCN(CC)C(=O)Cn1cc(C(=O)C(=O)NCc2ccccc2Cl)c2ccccc21`?
USP17 inh: inactive; USP28 inh: inactive; USP10 inh: inactive; USP8 inh: inactive; USP30 inh: 45

How did O=C(Nc1ncccc1O)C1CC(=O)N(c2ccc3c(c2)OCO3)C1 (stereo unspecified) do in these assays?
USP17 inh: inactive; USP28 inh: inactive; USP10 inh: inactive; USP8 inh: 55; USP30 inh: inactive

What do the screens show for `Cc1ccc(C(=O)Nc2ccc3nccnc3c2)cc1`?
USP17 inh: inactive; USP28 inh: 59; USP10 inh: inactive; USP8 inh: inactive; USP30 inh: inactive

Results for O=C1CCCc2cc(S(=O)(=O)N3CCCC(C(=O)N4CCCCC4)C3)ccc2N1 (stereo unspecified) ?
USP17 inh: inactive; USP28 inh: inactive; USP10 inh: inactive; USP8 inh: inactive; USP30 inh: inactive

How did CCC(=O)N1CCc2c(C(=O)NCc3ccc(N4CCN(C)CC4)cc3)cccc21 do in these assays?
USP17 inh: inactive; USP28 inh: inactive; USP10 inh: inactive; USP8 inh: inactive; USP30 inh: inactive

Results for Cc1ccc(-c2nc(CNC(=O)Cc3ccccc3)no2)cc1 ?
USP17 inh: inactive; USP28 inh: inactive; USP10 inh: inactive; USP8 inh: inactive; USP30 inh: inactive

Results for COc1ccc(NC(=O)Cc2nc(-c3cccc(Cl)c3)no2)cc1 ?
USP17 inh: inactive; USP28 inh: inactive; USP10 inh: inactive; USP8 inh: inactive; USP30 inh: inactive

How did Cc1c(Cl)cccc1NS(=O)(=O)c1ccc2[nH]cc(C(=O)N3CCCCCC3)c(=O)c2c1 do in these assays?
USP17 inh: inactive; USP28 inh: inactive; USP10 inh: inactive; USP8 inh: inactive; USP30 inh: inactive

How did Cn1c(CCN2CCCCC2)nc2cc(NC(=O)c3ccc(Cl)cc3)ccc21 do in these assays?
USP17 inh: 33; USP28 inh: inactive; USP10 inh: inactive; USP8 inh: inactive; USP30 inh: inactive

Results for COc1ccc(NC(=O)c2cc(-c3cccnc3)n[nH]2)cc1Cl ?
USP17 inh: 44; USP28 inh: 91; USP10 inh: inactive; USP8 inh: 65; USP30 inh: 94

Results for COc1cccc(NC(=O)CCC(=O)N2CCSc3ccccc32)c1 ?
USP17 inh: inactive; USP28 inh: 35; USP10 inh: inactive; USP8 inh: inactive; USP30 inh: inactive

How did O=C(COc1ccc(Cl)cc1)Nc1ccc2c(c1)CCC(=O)N2Cc1ccccc1 do in these assays?
USP17 inh: inactive; USP28 inh: inactive; USP10 inh: inactive; USP8 inh: inactive; USP30 inh: inactive

What do the screens show for `CC[C@H](C)[C@H](NC(=O)[C@H]([C@@H](C)CC)N(C)C(C)=O)C(=O)N[C@H](C(=O)N[C@@H](CC(C)C)C(=O)C1(C)CO1)[C@@H](C)O` (stereo partly specified)?
USP17 inh: 43; USP28 inh: 43; USP10 inh: inactive; USP8 inh: 57; USP30 inh: inactive

Results for COc1ccccc1CNC(=O)C1CCCN(S(=O)(=O)Cc2ccc(Cl)cc2)C1 (stereo unspecified) ?
USP17 inh: inactive; USP28 inh: inactive; USP10 inh: inactive; USP8 inh: inactive; USP30 inh: 30

What do the screens show for `Cc1cc2nc(Nc3ncc4c(n3)CCCC4=O)nc(C)c2cc1C`?
USP17 inh: inactive; USP28 inh: inactive; USP10 inh: inactive; USP8 inh: inactive; USP30 inh: inactive

What do the screens show for `Cc1nc(N2CCCCC2)ncc1-c1cc(=O)[nH]c(N2CCN(c3ccccc3)CC2)n1`?
USP17 inh: inactive; USP28 inh: inactive; USP10 inh: inactive; USP8 inh: inactive; USP30 inh: inactive

What do the screens show for `COc1ccc(NC(=O)Cn2cc(C(=O)c3ccc(F)cc3)c(=O)c3cc(C)ccc32)cc1OC`?
USP17 inh: inactive; USP28 inh: inactive; USP10 inh: inactive; USP8 inh: 55.4; USP30 inh: inactive

What do the screens show for `N#Cc1ccc(COC(=O)c2ccc3ccccc3n2)cc1`?
USP17 inh: inactive; USP28 inh: 64.2; USP10 inh: inactive; USP8 inh: inactive; USP30 inh: inactive

Results for CC(C)CCNC(=O)c1cccc(-c2cnc(NC3CCCCC3)nc2)c1 ?
USP17 inh: inactive; USP28 inh: inactive; USP10 inh: inactive; USP8 inh: inactive; USP30 inh: 32.0

Results for Cn1cc(CN[C@H]2[C@H](O)[C@H](O)C[C@@H]2c2ccc(C(F)(F)F)nc2)cn1 ?
USP17 inh: inactive; USP28 inh: inactive; USP10 inh: inactive; USP8 inh: 42; USP30 inh: inactive

What do the screens show for `Cc1ccc2c(Nc3ccccc3)c(-c3nc(C4CC4)no3)cnc2n1`?
USP17 inh: inactive; USP28 inh: 48; USP10 inh: inactive; USP8 inh: inactive; USP30 inh: inactive

What do the screens show for `Cc1cc(N2CCC(C)CC2)nc2ccc(NC(=O)C3CC3)cc12`?
USP17 inh: inactive; USP28 inh: inactive; USP10 inh: inactive; USP8 inh: inactive; USP30 inh: inactive

How did COCCNC(=O)Cn1c(=O)n(Cc2ccccc2)c(=O)c2c3c(sc21)CCC3 do in these assays?
USP17 inh: inactive; USP28 inh: inactive; USP10 inh: inactive; USP8 inh: inactive; USP30 inh: 58.6

How did O=C(O)c1nn(Cc2cc(F)cc3c2OC(c2ccccc2)OC3)c(=O)c2ccccc12 (stereo unspecified) do in these assays?
USP17 inh: inactive; USP28 inh: inactive; USP10 inh: inactive; USP8 inh: inactive; USP30 inh: inactive

How did O=C(COC(=O)c1ccccc1OCc1ccccc1)Nc1ccc(Cl)cc1 do in these assays?
USP17 inh: inactive; USP28 inh: 36; USP10 inh: inactive; USP8 inh: inactive; USP30 inh: 34

Results for Cc1ccc(C(=O)Nc2cnc(N3CCOCC3)nc2)cc1C ?
USP17 inh: inactive; USP28 inh: 40; USP10 inh: inactive; USP8 inh: inactive; USP30 inh: inactive

Results for Cc1ccc(S(=O)(=O)NCCn2ccc3ccccc32)cc1 ?
USP17 inh: inactive; USP28 inh: inactive; USP10 inh: inactive; USP8 inh: inactive; USP30 inh: inactive

Results for COc1ccc(C(=O)Nc2cnc(-c3ccccc3)nc2)cc1 ?
USP17 inh: 38; USP28 inh: inactive; USP10 inh: inactive; USP8 inh: 92; USP30 inh: inactive

Results for O=C(Cn1c(-c2ccccc2)ncc(C(=O)NC2CC2)c1=O)Nc1ccccc1 ?
USP17 inh: 36; USP28 inh: inactive; USP10 inh: inactive; USP8 inh: 30; USP30 inh: 73

Results for COc1ccc(NCc2nnc(SCC(=O)Nc3cccc4ccccc34)n2C)cc1 ?
USP17 inh: inactive; USP28 inh: inactive; USP10 inh: inactive; USP8 inh: 45; USP30 inh: inactive

Results for Nc1ccccc1SC(CC(=O)c1ccc(Cl)cc1)c1ccsc1 (stereo unspecified) ?
USP17 inh: 53; USP28 inh: inactive; USP10 inh: inactive; USP8 inh: 73; USP30 inh: inactive

Results for COc1ccc(-n2c3c(c(=O)[nH]c2=O)CN(Cc2ccco2)CN3)cc1 ?
USP17 inh: inactive; USP28 inh: inactive; USP10 inh: inactive; USP8 inh: inactive; USP30 inh: inactive

Screens: PubChem, Buhrlage Lab, Dana-Farber Cancer Institute and Novartis Institutes for BioMedical Research (Cambridge, Mass)
